# Results taken from the supplement of paper PMC13392028.
# Whole data set: some 4,100 sequences, median “RBNS R-value (6-mer enrichment in protein-bound RNA vs input library)” near 0.96, cut for the highest 2% near 2.4. Only a selection was taken, and the highest values are over-represented in it overall.
# Test system: PyIESI-1 RRM domain (Plasmodium yoelii PY17X_0911200 aa 795-956, GST fusion)
# Assay: RBNS R-value (6-mer enrichment in protein-bound RNA vs input library) (ratio); higher = stronger binding preference; the methods of the paper give 50 / 100 / 500 nM protein instead
# How it was run: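 RNA-recognition-motif regions of orthologous proteins from three Plasmodium species were expressed in E. coli as GST fusions and purified. They were incubated at room temperature with an in vitro transcribed library of random 40-mer RNA, then captured on glutathione magnetic agarose beads and washed three times. Bound RNA and input library were reverse transcribed and sequenced on a MiSeq, and 6-mers from one replicate were scored. The R-value is each motif's enrichment in bound RNA over input, computed with the Burge lab pipeline.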
Sequence,RBNS R-value (protein concentration: 250 nM),RBNS R-value (protein concentration: 500 nM),RBNS R-value (protein concentration: 1000 nM)
AUGAAG,1.53,1.51,1.47
UCUUGC,1.12,1.17,1.18
GAUUUG,4.2,3.81,3.78
CUCACG,0.951,0.969,0.993
AAUUCA,0.88,0.882,0.917
UAUGGC,1.41,1.37,1.34
CACGAU,1.8,1.82,1.95
AUGAGC,1.51,1.48,1.49
CAUGAA,0.887,0.913,0.901
UGAUGA,9.09,7.87,7.73
CAUUAC,0.471,0.51,0.491
AUUUAU,0.824,0.83,0.836
CGUGCU,0.967,0.973,0.954
UGAUAG,4.53,4.33,4.55
GAUAGA,1.92,1.93,2
GAUGGG,2.54,2.43,2.36
GUGUUC,0.821,0.855,0.82
ACUCUC,0.893,0.906,0.906
CAUGAG,0.978,0.984,0.979
GUAGUG,0.958,0.965,0.926
GGAUCA,0.767,0.764,0.736
AGAUGU,1.45,1.47,1.54
CAUUGA,2.25,2.16,2.24

Sequence,RBNS R-value (protein concentration: 250 nM),RBNS R-value (protein concentration: 500 nM),RBNS R-value (protein concentration: 1000 nM)
CCGGCG,1.06,1.09,1.08
AAUGGG,1.06,1.06,1.03
CGAUUA,1.73,1.79,1.94
CAUUCG,1.01,1.05,1.07
GUGAUA,2.97,2.94,3.2
AAUGAU,5.76,5.22,5.56
UCAUUU,0.748,0.785,0.825
AUUUGC,1.82,1.76,1.77
ACAUUG,1.19,1.17,1.2
UUUUGA,2.87,2.69,2.76
UCUCAA,0.805,0.835,0.84
GUUGAG,0.856,0.907,0.877
GAAUGC,1.17,1.18,1.17
AACAUA,0.429,0.465,0.417
GAUUGC,3.17,2.85,2.87
CAUUUU,0.849,0.886,0.903
GUAAAA,0.762,0.753,0.701
AUUUGU,1.19,1.18,1.16
CGAUAA,1.27,1.33,1.41
GGGUUU,0.955,0.992,0.97
GCGAUU,2.19,2.21,2.28
GCAGUG,1.11,1.14,1.12
GACGAG,1.19,1.18,1.13

Sequence,RBNS R-value (protein concentration: 250 nM),RBNS R-value (protein concentration: 500 nM),RBNS R-value (protein concentration: 1000 nM)
UGAUUC,6.24,5.67,5.91
GCGAUC,1.09,1.12,1.13
GGAUGA,1.75,1.71,1.69
GUGUGA,1.5,1.51,1.48
CGGUGA,1.36,1.39,1.35
UUUACC,0.764,0.778,0.794
UAUUCA,0.554,0.565,0.571
CGUGAA,0.949,0.925,0.895
UGCGCU,1.27,1.25,1.26
AUGGGA,1.34,1.34,1.29
AAUGAA,1.03,1.02,1.02
GAUAUG,2.3,2.32,2.43
UAUGUG,0.924,0.971,0.978
GCCAGU,0.86,0.901,0.892
UCUGUU,0.847,0.911,0.878
CACACU,0.829,0.834,0.839
UAUGAU,4.89,4.59,4.9
CAGUUC,0.829,0.84,0.843
GAUCAG,1.21,1.23,1.26
GCGUCG,0.809,0.784,0.765
UAUGCG,0.859,0.856,0.873
UGAUGC,6.04,5.5,5.71
